# TIM10 inh: inhibits growth of TIM10 yeast strain; S. cerevisiae TIM10 strain growth, BacTiter-Glo luminescence, 24 h; 330,000 tested, 1.4% active; AID 463195; inhibition, % at 10 µM;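 active = inhibition of 40% or more at the single tested concentration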;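 also: wild-type TIM10 isogenic control strain grown at permissive 25 °C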
# tim23-1 inh: growth inhibitors of tim23-1 mutant yeast | 330,000 tested, 1.3% active | inhibition, % at 20 µM | S. cerevisiae tim23-1 growth, BacTiter-Glo luminescence, 24 h;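 active = growth inhibition of the mutant yeast at or above 50%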;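 also: temperature-sensitive mutant grown at 25 °C; plate controls were DMSO-treated mutant yeast for no effect and medium wells lacking yeast for full effect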
# tim10-1 inh: inhibits growth of tim10-1 mutant yeast | 330,000 tested, 2.2% active | inhibition, % at 20 µM | AID 463190 | S. cerevisiae tim10-1 ts strain growth, BacTiter-Glo, 24 h;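 active = inhibition of at least 40%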;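 also: mutant grown at 25 °C; 0% = DMSO wells with yeast and 100% = wells holding no yeast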
# NALP3 yeast inh: blocks the NALP3 inflammasome reconstituted in yeast; Yeast reconstituted NLRP3/ASC/caspase-1, beta-gal luminescence, 24 h; inhibition, % at 10 µM; 330,000 tested, 0.39% active; AID 2825;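 active = inhibition of 50% or more; inactive = inhibition below 50%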;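 also: plate controls were induced DMSO wells for no effect and uninduced yeast grown without galactose for full effect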
# PfHsp90 set2: inhibits growth of yeast expressing Plasmodium falciparum Hsp90; S. cerevisiae expressing PfHsp90, BacTiter-Glo ATP, 48 h; yeast lacking PDR1 and PDR3 efflux regulators; inhibition, % at 9.4 µM; 310,000 tested, 0.32% active;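 active = every replicate shows inhibition above about 80%, whatever the replicate mean, limit read from the data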;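 also: 0% = DMSO neutral controls and 100% = 20 µM radicicol positive controls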
# NALP1 inh: NALP1 inhibition | S. cerevisiae NALP1/ASC/caspase-1 growth, X-gal OD620, 72 h | inhibition, % at 10 µM | 280,000 tested, 0.61% active; in the data active = inhibition mostly above about 24%, no sharp cut-off; inactive = mostly below about 32%
# tim10-1 confirm: confirmation of tim10-1 mutant yeast growth inhibitors; AID 463213; 7,400 tested, 56% active; inhibition, % at 20 µM; S. cerevisiae tim10-1 ts strain growth, BacTiter-Glo, 24 h; shares compounds with tim10-1 inh;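 active = inhibition of yeast growth at or above a set limit in either of two repeat tests at 20 µM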;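 also: tim10-1 mutant grown at permissive 25 °C to find synthetic lethal compounds; 0% = DMSO yeast wells and 100% = medium wells without yeast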
# tim10 confirm: TIM10 yeast growth inhibition, confirmed; 4,600 tested, 63% active; shares compounds with TIM10 inh; AID 463215; inhibition, % at 10 µM; S. cerevisiae tim10 strain growth, BacTiter-Glo luminescence, 24 h;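 active = inhibition of yeast growth at or above a set limit in either of two replicates at 10 µM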;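 also: this counterscreen used the strain with wild-type TIM10; 0% = yeast with DMSO and 100% = medium wells lacking yeast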
# An asterisk follows results filed as active; nt = not tested or not shown. Only some compounds are listed: those with a hit (about 4.2% of all), similar ones and a draw of the others.
SMILES,TIM10 inh,tim23-1 inh,tim10-1 inh,NALP3 yeast inh,PfHsp90 set2,NALP1 inh,tim10-1 confirm,tim10 confirm
O=C(CCc1nc2ccccc2c(=O)[nH]1)N1CCN(S(=O)(=O)c2cccc(F)c2)CC1,11,-3,5,9,-5,2,nt,nt
CCOC(=O)c1cnc2c(ccc3ccccc32)c1NCCN(C)C,77*,39,55*,26,-7,9,50*,50*
CN(Cc1ccccc1)C(=O)CC(c1ccccc1)c1cc(Cl)ccc1O (centres undefined),11,13,30,7,6,11,nt,nt
Cc1cccc(OCCCC(=O)NC2CCCCC2)c1,8,16,9,16,6,16,nt,nt
O=C1Nc2ccccc2/C1=C/c1cccnc1,51*,40,49*,-2,11,5,36*,32*
CCOC(=O)C(C(=O)OCC)C(Nc1cccc(Br)c1)c1ccccc1 (centres undefined),53*,42,55*,44,32,20,37*,43*
O=C(Nc1ccc(Cl)c(Cl)c1)c1ccccc1,-9,-1,0,28,nt,nt,nt,nt
O=C(NCc1cccc(F)c1F)C1CCC(=O)N(C2CCCCCC2)C1 (centres undefined),-4,17,7,15,-2,17,nt,nt
CC(C)(C)c1ccccc1NC(=S)NC1CCCCC1,45*,37,43*,28,-12,8,20,32*
Cc1cccc(/C=C/C(=O)c2ccc(NC3=NCCCS3)cc2)c1,66*,1,54*,28,-9,62*,50*,59*
O=C(NCCc1ccc(F)cc1)c1ccc(Cl)c(S(=O)(=O)N2CCOCC2)c1,-5,4,11,5,7,nt,nt,nt
N/C(=N\OC(=O)c1ccc(Cl)c(Cl)c1)c1cccnc1,72*,5,60*,-14,1,9,47*,76*
O=C(CN1CCCC1)Nc1c(Cl)cccc1Cl,6,0,-5,10,9,9,nt,nt
C/C(=N\N=C1\NC(=O)C(CC(=O)Nc2ccc(C)c(Cl)c2)S1)C(C)(C)C (centres undefined),44*,21,52*,-4,-9,1,32*,23
CC(C)(C)OC(=O)N[C@@H](Cc1ccccc1)c1nnc(S(=O)(=O)Cc2ccccc2)o1,59*,48,73*,12,nt,-5,55*,46*
CC(C)(C)OC(=O)C[C@@H]1C/C=C\C[C@H](CC(=O)N[C@H](CO)Cc2ccccc2)C(=O)N[C@@H](Cc2c[nH]c3ccccc23)COC1=O,-3,13,14,25,-34,nt,nt,nt
CCOc1ccccc1NC(=O)CSc1nc2ccccc2c(=O)n1CC1CCCO1 (centres undefined),-3,23,24,5,-23,20,nt,nt
N#CCc1ccccc1C(=O)OCC(=O)N(Cc1ccccc1)Cc1ccccc1,-14,20,0,4,nt,nt,nt,nt
Cc1ccc(N=Cc2c(O)n(C)c(=O)n(C)c2=O)nc1,43*,25,40*,8,42,15,17,33*
O=C(Cc1cccc(NC(=O)C2CCN(S(=O)(=O)c3cccc([N+](=O)[O-])c3)CC2)c1)Nc1cccc(C(=O)N2CCCCC2)c1,nt,nt,nt,nt,2,nt,nt,nt
CCCc1nc(NC(=O)c2ccccc2)nc(NC(=O)c2ccccc2)n1,10,6,11,11,16,16,nt,nt
Cc1ccccc1OCC(O)CN1CCN(CCN2C(=O)c3cccc4cccc(c34)C2=O)CC1 (centres undefined),3,19,9,17,5,18,nt,nt
Cc1ccc(NC(=O)CSc2nc(-c3ccco3)nc3cc(=O)[nH]n23)c(Cl)c1,9,6,7,12,7,3,nt,nt
N#Cc1c(Cl)c(Cl)c2nnc(-c3ccc(Br)cc3)n2c1Cl,58*,42,46*,6,nt,15,28,15
CCOC(=O)CNC(c1ccccc1)c1cc(Br)ccc1NC(=O)CCN1CCOCC1 (centres undefined),55*,-13,45*,45,nt,98*,40*,40*
SMILES,TIM10 inh,tim23-1 inh,tim10-1 inh,NALP3 yeast inh,PfHsp90 set2,NALP1 inh,tim10-1 confirm,tim10 confirm
N/C(=N\OC(=O)c1ccc(Br)cc1)c1ccccc1,50*,40,55*,15,nt,4,52*,67*
O=C(CCc1ccccc1)NCC1(c2ccccc2)CCCC1,-1,32,23,17,-25,20,nt,nt
CCOc1cc(C2C(C#N)=C(N)OC(C)=C2C(C)=O)cc(Br)c1O (centres undefined),-12,15,10,21,nt,2,nt,nt
CC1=NOC(=O)/C1=C/c1ccc(N(C)C)cc1,-14,28,10,10,nt,-9,nt,nt
O=C(c1ccc(N2CCCC2=O)cc1)N1CCN(c2ccccc2F)CC1,-7,9,12,9,6,11,nt,nt
S=C(NCc1ccco1)Nc1ccc(Oc2ccccc2)cc1,46*,26,45*,30,23,21,28,37*
O=C(CSCC(=O)OCn1nnc2ccccc2c1=O)Nc1ccc(Cl)cc1,51*,47,62*,-7,14,-1,55*,25
Cc1cc(OCC(=O)Nc2nccs2)c2c(C)cc(=O)oc2c1,-10,-9,2,10,23,14,nt,nt
CCCCCC1CC(CC(=O)Nc2nncs2)C(=O)O1 (centres undefined),45*,44,40,10,8,18,37*,31*
CSCc1c(C(=O)NC2CCCc3ccccc32)oc2ccccc12 (centres undefined),41*,24,50*,16,-1,nt,33*,-2
C=CCc1cccc(CNc2nc3ccccc3n2CCC)c1O,45*,40,42*,12,-16,9,14,36*
Cc1ccc(Cl)cc1NC(=S)NCCCSC1CCCCC1,42*,39,42*,12,-4,6,26,13
CCNC(=O)CSc1ncnc2sccc12,-3,6,-2,13,-31,6,nt,nt
CCNC(=S)N/N=C(\C)c1ccc2ccccc2c1,53*,35,42*,4,nt,7,31*,38*
CN(C)c1ccc(/C=N/n2c(-c3ccccc3Br)n[nH]c2=S)cc1,41*,44,42*,6,41,nt,24,24
O=C(COc1cc(Cl)ccc1Cl)Nc1nnc(C2CC2)s1,-4,-2,-8,11,-2,22,nt,nt
Cc1nc2c3cc(F)ccc3n(Cc3ccccc3)c2s1,48*,33,45*,-48,26,nt,36*,37*
Oc1ccc(-c2csc(Nc3ccccn3)n2)cc1O,10,13,22,12,15,5,nt,nt
COc1ccc(NC2c3ccccc3C(=O)N2Cc2ccc3c(c2)OCO3)cc1 (centres undefined),-6,26,7,12,11,nt,nt,nt
O=c1c(Cl)c(N/N=C/c2ccc(Cl)cc2)cnn1-c1ccccc1,46*,15,47*,28,12,17,26,9

# Assay outcomes as filed in PubChem BioAssay.
